Results taken from PubChem BioAssay AID1347131 (National Center for Advancing Translational Sciences (NCATS), 2019).
The campaign covered roughly 410,000 compounds. About 2,000 (0.49%) were called active. A call without a number means that no potency is given here. Another 8% or so got no clear call; they are omitted. Calls come from the whole dose curve; tested in HEK293 reporter line. Many of the other results were omitted from the sample, so actives are more common in it than they were.

Experiment: qHTS Assay for Foot and Mouth Disease Virus Antivirals: Primary Screen against the MLPCN compound library; note: nearly all actives have a fitted effect of over 55% in size
Conditions: FMDV antiviral cell-based qHTS; series mostly up to 57.9 µM
Potency is the fitted concentration of half-maximal effect.

Structure (SMILES) | Potency
CCC(C)c1ccccc1OCCCCN1CCCC1 (configuration not stated) | inactive
COc1ccc(/C=N/NC(=S)Nc2cc(S(=O)(=O)N3CCOCC3)ccc2N2CCOCC2)cc1O | inactive
Cc1cc(C)n2nc(C)c(-c3ccc(Cl)cc3)c2n1 | inactive
O=C(NCc1ccc(F)cc1)c1cc(Sc2ccc(F)cc2F)nc2ccccc12 | inactive
Cc1ccc(OCc2nc(-c3ccccn3)no2)c(Br)c1 | 20 µM (active)
Clc1cc(Br)ccc1OCCCNCc1ccccc1 | inactive
O=C(c1ccco1)N1CCN(c2c([N+](=O)[O-])nn(-c3cccc(Cl)c3)[n+]2[O-])CC1 | inactive
O=C(CCCCn1c(=O)c2ccccc2n(CC(=O)Nc2cccc(F)c2)c1=O)NCc1ccccc1Cl | inactive
O=S(=O)(Nc1ccccc1Cl)c1ccc2[nH]c(=S)oc2c1 | inactive
Cc1ccc(OCC(=O)Nc2ccc3c(c2)nc(CCNC(=O)c2ccco2)n3C)cc1 | inactive
O=C1C(C=Nc2ccccc2)=C(O)c2ccccc21 | 10 µM (active)
CCCC(=O)Nc1ccc2nc(C)n(Cc3ccccc3Cl)c(=O)c2c1 | inactive
COc1cccc2cc(-c3nc(-c4ccccc4F)no3)c(=O)oc12 | inactive
O=C(/C=C/Nc1ccc(F)cc1F)c1ccco1 | 10 µM (active)
c1csc(CNc2ccc3c(c2)OCCO3)c1 | inactive
CCc1ccc(C(=O)C[n+]2cccc3cc(OC)ccc32)cc1 | 8.91 µM (active)
CC(=O)N1CCc2cc(S(=O)(=O)CCC(=O)N3CCN(c4cc(C)ccc4C)CC3)ccc21 | inactive
COc1cc(/C=C2\SC(=O)N(c3cccc(Cl)c3)C2=O)cc([N+](=O)[O-])c1O | inactive
C[C@H]1CN([C@@H](C)CO)C(=O)c2cc(NC(=O)C3CCCCC3)ccc2O[C@H]1CN(C)Cc1ccc(-c2ccccc2)cc1 | inactive
CC1=C/C(=C(/c2cc(C)c(O)c(Br)c2)c2ccccc2S(=O)(=O)O)C=C(Br)C1=O | 17.8 µM (active)
O=C(CCCCCn1c(=O)[nH]c2ccccc2c1=O)N1CCN(Cc2ccc3c(c2)OCO3)CC1 | 20 µM (active)

Structure (SMILES) | Potency
Cc1ccc(C(=O)COC(=O)c2cc(Cl)ccc2O)cc1[N+](=O)[O-] | inactive
Cc1ccc(NC(=S)Nc2ccc3[nH]c(=O)[nH]c3c2)cc1 | inactive
COc1ccc(NC(=S)N2CCN(Cc3ccc(C)cc3)CC2)cc1 | inactive
COc1ccc(N2CCN(C(=O)CN3CCSc4ccccc43)CC2)cc1 | inactive
C=CCN(c1ccc(C(=O)Nc2cccc(C)c2)cc1)S(C)(=O)=O | inactive
O=C(Nc1nc(-c2ccc(S(=O)(=O)N3CCCC3)cc2)cs1)C1COc2ccccc2O1 (configuration not stated) | inactive
Cc1ccc(CSc2nc3ccccc3cc2C=O)cc1 | inactive
COc1cccc(NC(=O)c2cc3ccccc3oc2=O)c1 | 20 µM (active)
Cc1ccc(-c2ccnc3nc(Sc4ncc(C(F)(F)F)cc4Cl)nn23)cc1 | inactive
Cc1oc(-c2ccccc2F)nc1CS(=O)(=O)CC(=O)NC1CCCC(C)C1C (configuration not stated) | inactive
Cc1cc(-c2nc3cc(F)ccc3s2)ccc1N | 12.6 µM (active)
COc1ccc(CCNC(=O)CSc2nnc(-c3ccccc3)c3ccccc23)cc1OC | inactive
CCOc1ccc(NC(=O)CN2C(=O)CCSc3ccc(S(=O)(=O)N4CCCC4)cc32)cc1 | inactive
Cc1cc(OCCOc2cccc3cccnc23)cc(C)c1Cl | inactive
COc1ccc(C(=O)c2cn(Cc3ccccc3)c3ccccc3c2=O)cc1OC | inactive
COc1ccc2nc(NC(=O)c3ccco3)sc2c1 | 15.8 µM (active)
O=C(Cc1ccccc1)NCC(=O)OCc1ccccc1F | inactive
N#C/C(=C\c1ccc(OCc2ccc(C(=O)O)cc2)cc1)C(=O)N1CCOCC1 | 10 µM (active)
Cc1ccc(-n2ncc3c(NC4CCCC4)ncnc32)cc1 | 12.6 µM (active)
COc1cccc2sc(N3CCN(c4nc5ccccc5s4)CC3)nc12 | inactive
COc1ccc(NC(=O)c2[nH]c(C)c(C(C)=O)c2C)cc1 | inactive

Structure (SMILES) | Potency
COc1cc(NC(=O)c2ccc3oc(=O)c(S(=O)(=O)c4ccccc4)cc3c2)cc(OC)c1 | inactive
CC(=O)c1ccc(NC(=O)c2ccc(-c3nc(CSc4ccccc4)c(C)o3)cc2)cc1 | inactive
CCCCCc1nn2cc(-c3ccccc3)nc2s1 | 12.6 µM (active)
CCOCCCNC(=S)N1CCN(c2nc(-c3ccccc3)cs2)CC1 | inactive
CCOC(=O)NC(=O)/C(C#N)=N/Nc1c(F)cccc1F | inactive
CCOc1ccc(C(=O)N(Cc2cc(OC)c(OC)c(OC)c2)c2ccccn2)cc1 | inactive
CC(C)(C)OC(=O)C[C@@H]1C/C=C\C[C@@H](CC(=O)N[C@@H](CO)Cc2ccccc2)C(=O)NC[C@@H](c2ccccc2)OC1=O | inactive
Cc1nc(SCC(=O)Nc2nc3ccccc3s2)c(C#N)c(C)c1C | inactive
CCc1ccc(NC(=O)c2sc3nc(C)nc(N4CCN(c5ccccn5)CC4)c3c2C)cc1 | inactive
Cc1ccc(C(=O)Cn2c3c(sc2=N)CCCC3)cc1 | 7.94 µM (active)
CCC1Sc2ccc(S(=O)(=O)CCC(=O)NCc3ccco3)cc2NC1=O (configuration not stated) | inactive
COc1ccc(N=Nc2ccc3ccccc3c2)c(O)c1 | 22.4 µM (active)
Fc1ccc(CN2CCN3CCCC3C2C2CCCCC2)cc1F (configuration not stated) | inactive
CC[C@H]1c2[nH]c3ccc(C(C)C)cc3c2[C@@H]2CCN3C(=O)CCC[C@H]1[C@H]23 | inactive
O=C(Nc1ccc(Br)cc1)c1cccc(N2C(=O)C3CCCCC3C2=O)c1 (configuration not stated) | inactive
COC1=CC(=O)c2ccccc2C1=O | inactive
Cc1nn(Cc2ccc(Cl)cc2)c(=O)n1N(C)c1ncc(C(F)(F)F)cc1Cl | inactive
Cc1cccc(NC(=O)CSc2nnc(NC(=O)CN3CCOCC3)s2)c1 | inactive
COc1cc(OC)cc(C(=O)N[C@H](C(=O)Nc2nc3ccccc3[nH]2)C(C)C)c1 | inactive
Cc1cccc(-n2nnnc2SCC(=O)NCC2CCCO2)c1 (configuration not stated) | inactive
